Source: PubChem BioAssay AID689 (Sanford-Burnham Center for Chemical Genomics, 2007)
About 80 (0.1%) of roughly 62,000 compounds were called active. How the calls were made is not given here. These entries were drawn from the full list. Potency and affinity values are given separately.

target: Ephrin type-A receptor 4 (Mus musculus) (UniProt Q03137); assay: inhibitors of EphA4 binding to KYL peptide, primary screen, biochemical, colorimetric, mouse EphA4 (AID 689); conditions: EphA4-AP binding to KYL peptide, pNPP A405, at 10 µM, active compounds read high
Sequence (Q03137 whole entry, looked up): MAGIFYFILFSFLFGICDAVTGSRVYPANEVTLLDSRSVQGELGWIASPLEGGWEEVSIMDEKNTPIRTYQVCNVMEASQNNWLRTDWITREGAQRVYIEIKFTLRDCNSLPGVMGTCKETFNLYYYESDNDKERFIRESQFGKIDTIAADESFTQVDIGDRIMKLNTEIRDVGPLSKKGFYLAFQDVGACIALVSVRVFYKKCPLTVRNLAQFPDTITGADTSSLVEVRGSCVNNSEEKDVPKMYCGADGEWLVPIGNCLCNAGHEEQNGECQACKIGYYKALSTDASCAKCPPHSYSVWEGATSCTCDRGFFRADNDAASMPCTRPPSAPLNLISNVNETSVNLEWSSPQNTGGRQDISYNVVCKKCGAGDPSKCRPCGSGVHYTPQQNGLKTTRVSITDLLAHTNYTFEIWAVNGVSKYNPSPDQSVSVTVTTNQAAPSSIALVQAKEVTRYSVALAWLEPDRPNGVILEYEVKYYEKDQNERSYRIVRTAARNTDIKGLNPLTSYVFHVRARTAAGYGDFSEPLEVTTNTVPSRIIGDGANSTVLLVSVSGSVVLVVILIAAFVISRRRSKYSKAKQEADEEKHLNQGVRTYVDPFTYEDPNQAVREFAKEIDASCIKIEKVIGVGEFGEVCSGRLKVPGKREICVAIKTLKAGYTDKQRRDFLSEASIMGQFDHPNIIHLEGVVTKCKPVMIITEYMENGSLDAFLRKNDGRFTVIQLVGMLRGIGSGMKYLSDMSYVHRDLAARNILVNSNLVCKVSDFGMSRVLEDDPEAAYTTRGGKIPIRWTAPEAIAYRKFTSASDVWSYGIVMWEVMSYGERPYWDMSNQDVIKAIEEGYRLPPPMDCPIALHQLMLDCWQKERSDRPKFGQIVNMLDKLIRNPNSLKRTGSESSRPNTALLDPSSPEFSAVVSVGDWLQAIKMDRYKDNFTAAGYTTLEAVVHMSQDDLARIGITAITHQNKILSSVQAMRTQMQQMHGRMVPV

inhibition, inactive:
CCN(Cc1ccccc1)C(=O)c1ccc([N+](=O)[O-])cc1 1.5% [this sample at 5 µg/mL]
Nc1ccc(N(c2ccccc2)c2ccc(N)cc2)cc1 5.1%
CCOc1ccc(S(=O)(=O)N(CC(=O)Nc2ccccc2C)c2ccc(C)cc2)cc1 2% [this sample at 5 µg/mL]
Cc1cccc2sc(NC(=O)c3ccccc3C(=O)O)nc12 -11.2% [this sample at 5 µg/mL]
Cc1cccc2sc(NC(=O)c3ccc(Cl)s3)nc12 -3.3%
CCOC(=O)C(O)(CCC(O)(C(=O)OCC)C(=O)OCC)C(=O)OCC -4.3%
O=C1CCC(C23CC4CC(CC(C4)C2)C3)=NN1 -8.4% [this sample at 5 µg/mL]
Oc1ccc(-c2cn3c(n2)SCC3)cc1 4.1%
Cc1nc(-c2ccc(O)c(O)c2)cs1 1.8%
Cc1onc(-c2ccccc2Cl)c1C(=O)Nc1ccc(N2CCOCC2)cc1 1.6%
O=C1c2nc3ccccn3c2C(=O)N1Cc1ccccc1 6.8%
Cc1ccc(N(CC(=O)N/N=C/c2ccco2)S(=O)(=O)c2ccccc2)cc1 15.6%
CCOc1ccc(S(=O)(=O)N(CC(=O)O)c2ccccc2)cc1 0.2%
Cc1ccc(-c2nc3ncccc3o2)cc1NC(=O)COc1ccccc1 4.8%
CCOC(=O)c1cnc2c(OC)cccc2c1N1CCN(c2ccccc2OC)CC1 3.2%
O=[N+]([O-])/C=C/c1cn(Cc2ccc(F)cc2)c2ccccc12 30.9%
Cc1cccc(Cn2cc(/C=C/[N+](=O)[O-])c3ccccc32)c1 40.7%
Cc1ccc(NC(=O)N2Cc3ccccc3CC2C(=O)NC(C)(C)C)cc1 (stereo not drawn) 1%
O=C(/C=C/c1ccc2c(c1)OCO2)c1ccc(Br)cc1 3.2% [this sample at 5 µg/mL]
CNc1ccc(Br)cc(C(=O)/C=C/c2ccc3c(c2)OCO3)c1=O 32.2%
CCOC(=O)c1sc(NC(NC(=O)c2ccco2)(C(=O)OC)C(F)(F)F)nc1C (stereo not drawn) 4.3%
CCN1/C(=C/C(C)=O)Sc2ccccc21 -0.8% [this sample at 5 µg/mL]
CCN1/C(=C/c2ccc3ccccc3[n+]2CC)C=Cc2ccccc21 2%
Cn1c(=O)[nH]c(=O)c2c1nc(CN1CCN(c3cccc(Cl)c3)CC1)n2CCN1CCOCC1 8.6%
O=C(c1sc2ccccc2c1Cl)N(Cc1ccco1)C1CCS(=O)(=O)C1 (stereo not drawn) -4.2%
COc1ccccc1C1C(C(N)=O)=C(C)Nc2nc(-c3ccccc3Cl)nn21 (stereo not drawn) -24.8%
Cc1cc(C=C2C(=O)N(C)C(=O)N(C)C2=O)c(C)n1C 3.4% [this sample at 5 µg/mL]
Cc1cc(/C=C2\SC(=S)NC2=O)c(C)n1C1CC1 9.1%
O=C(c1ccccc1)N1CCN(C(=O)C23CC4CC(CC(C4)C2)C3)CC1 -9.8%
O=C1c2ccccc2NC(c2ccc(Cl)c(Cl)c2)N1Cc1ccccc1 (stereo not drawn) 7.9% [this sample at 5 µg/mL]
Cc1ccc(C)c(S(=O)(=O)Nc2ccccc2)c1 5.9% [this sample at 5 µg/mL]
CCOc1cc(C(=S)N2CCOCC2)ccc1OS(=O)(=O)c1ccc(NC(C)=O)cc1 -6.9%
Cc1occc1-c1nnc(SCC(=O)c2c[nH]c3ccccc23)n1C 0.9%
Cc1cccc(C)c1NC(=O)CSc1nnc(-c2ccoc2C)n1C -4.3%
Cn1c(SCC(=O)NC2CCCC2)nc2cccnc21 -0.5%
Cc1c(C(=O)NCCc2ccccc2)oc2ccc(S(=O)(=O)N3CCC4(CC3)OCCO4)cc12 -4.2%
COc1ccc(CNC(=O)c2ccc(S(=O)(=O)N3CCCC3)cc2)cc1OC -5.4%
Cc1cc2cc(CNC(=O)C3CC3)ccc2n1C -5.8%
COc1ccccc1NC(=O)Cc1csc(N)n1 3.7%
CCCCN(CCCC)c1nc2ccccc2nc1C(C#N)C(=O)NCCCOC (stereo not drawn) 13.6%
CCCCN(C)C/C(O)=C(\C#N)c1nc(-c2ccccc2)cs1 -4.9%
Cc1c(NC(=O)c2ccc(CSc3ccc(Cl)cc3)cc2)c(=O)n(-c2ccccc2)n1C -7.2% [this sample at 5 µg/mL]
Cc1ccc2c3c1C(=O)C(=O)N3C(C)(C)CC2C (stereo not drawn) -4.8%
O=C(COc1ccc(Cl)cc1)N(c1ccccc1)c1ccccc1 5.1% [this sample at 5 µg/mL]
Cc1cccc(OCC(=O)N/N=C/c2cn[nH]c2-c2ccc(Cl)c(Cl)c2)c1 -6.5%
CCOC(=O)c1c(C)nc2c(c1-c1ccccc1)C(=O)c1ccccc1-2 -4.1%
CCOC(=O)c1ccc(COC(=O)c2ccc3c(c2)-c2ccccc2C3=O)cc1 -10.7%
CC(CCc1ccccc1)NC(=O)c1cncc(Br)c1 (stereo not drawn) 1.4%
CCOC(=O)c1c(C)oc2c1c1c(c3ccccc32)OCN(Cc2ccccn2)C1 4.9%
CCOC(=O)c1c(C)oc2c1c(C=NCC1CCCO1)c(O)c1ccccc12 (stereo not drawn) -5.6%
Cn1c(NCc2c[nH]c3ccccc23)nc2ccccc21 -8.4%
CCOC(=O)c1csc(NC(=O)CSc2nnnn2CC)n1 -8.3%
Cc1ccc(S(=O)(=O)N2CCSC2c2ccco2)cc1 (stereo not drawn) -2%
CCOCCCn1c(SCC(=O)NCc2ccco2)nc2c(sc3ccccc32)c1=O 7.8%
Cc1ccc2ccc(C(Nc3ccccn3)c3ccccc3)c(O)c2n1 (stereo not drawn) 18.4%
Oc1c(C(Nc2ccccn2)c2ccccn2)ccc2cccnc12 (stereo not drawn) 6.9%
CC(=NCCc1ccccc1)C1=C(O)CCC1=O -2.3%
COc1ccccc1NC(=O)CSc1nnc(-c2ccco2)n1Cc1ccco1 -25.5%
COc1cccc(-c2nnc3sc(-c4ccccn4)nn23)c1 -6.2%
Cn1c(=O)oc2cc(S(=O)(=O)N3CCN(c4cccc(Cl)c4)CC3)ccc21 -5.3%
O=C1/C(=C/c2ccc(I)o2)SC(=S)N1Cc1ccccc1 -12.6% [this sample at 5 µg/mL]
Cc1ccc(/C=C2\SC(=S)N(Cc3ccccc3)C2=O)o1 -10.8%
O=C(c1coc(=O)c(Br)c1)N1CCCc2ccccc21 21.7%
CC1(C)CC(NC(=O)c2coc(=O)c(Br)c2)CC(C)(C)N1 -9.8%
O=C(CSCc1ccccc1Cl)NNC(=S)Nc1ccccc1 -12.3%
O=C1/C(=C/c2ccc(F)cc2)SC(=S)N1Nc1ncc(C(F)(F)F)cc1Cl -6.5%
COc1cc(/C=C2/SC(=S)N(CC(=O)Nc3cccc(C(=O)O)c3)C2=O)cc(OC)c1OC -3.5% [this sample at 5 µg/mL]
CCOc1cc(/C=C2\SC(=S)N(Nc3ccccc3)C2=O)ccc1O 16.9%
COc1cc(/C=C2\SC(=S)N(Nc3ncc(C(F)(F)F)cc3Cl)C2=O)ccc1O 46.2%
CC(=O)NCCNC(=O)[C@H](Cc1ccccc1)NC(=O)c1cccs1 -9%
CC1CC(C)CN(CC(C)(C)NS(=O)(=O)c2ccc(Cl)cc2)C1 (stereo not drawn) -13.3%
CCC1(C)Cc2c(C#N)c(N)sc(=S)c2CO1 (stereo not drawn) 44.1%
CC(C)C1Cc2c(C#N)c(N)n(C)c(=S)c2CO1 (stereo not drawn) -8%
O=C1NC(=S)N(c2ccc(F)cc2)C(=O)C1=Cc1ccc([N+](=O)[O-])s1 31.5% [this sample at 5 µg/mL]
CCSc1nnc(-c2ccncc2)o1 -3%
O=C(O)CSc1nnc(-c2ccccc2)o1 -16.7%
COC(=O)c1cccnc1NC(=S)NNC(=O)c1ccncc1 1.4%
O=C1N=C(c2ccccc2)S/C1=C\c1cccs1 5.5%
CC1=NN(c2ccc(Br)cc2)C(=O)/C1=C/c1cccs1 -1.8%
CCCCC(=O)Nc1cccc(NC(=O)c2ccc(Br)cc2)c1 -0.2%
Cc1cc(C)c2nc(N3CCCN(C(=O)c4cnccn4)CC3)c(C#N)cc2c1 11.5%
Cc1cc(C)c2nc(N3CCN(C)CC3)c(C#N)cc2c1 8.1%
Cc1ccc(N2CCCn3c2nc2c3c(=O)n(CCN3CCOCC3)c(=O)n2C)cc1 -11%
N=c1oc2ccccc2cc1-c1nc2ccccc2c(=O)[nH]1 5.9%
O=C(/C=C/c1ccc(OCc2ccccc2)cc1)c1cccc(Br)c1 14.7% [this sample at 5 µg/mL]
O=C(/C=C/c1ccc(OCc2ccccc2)cc1)c1ccc(Br)cc1 -5.6% [this sample at 5 µg/mL]
CC(C)(C)C1=C(C#N)C(c2ccc3c(c2)OCO3)C(C#N)=C(N)O1 (stereo not drawn) 5%
CCC1=NN2C(=N)/C(=C/c3ccc(OCc4ccccc4)cc3)C(=O)N=C2S1 0.6% [this sample at 5 µg/mL]
